Source: PubChem BioAssay (NCI)
The panel holds about 79,000 compounds, 15% with a hit somewhere; the sample as a whole holds those more often. Values without a mark were called inactive. Active and inactive are the calls of the source. Rule as the data show it: active = growth inhibition above about 70%; inactive = the rest.

Experiment: NCI Yeast Anticancer Drug Screen. Data for the rad18 strain (AID 177)
Conditions: S. cerevisiae rad18 mutant growth inhibition, stronger effect = higher value
Protocol: Growth inhibition of yeast strains with defined genetic alterations is measured as a screen for potential anti-cancer activity. Selected strains with alterations in DNA damage repair or cell cycle control were exposed to compounds and growth inhibition was measured relative to vehicle treated controls. The strain used in this assay is rad18

Structure (SMILES) | growth inhibition (at 1.2 µM) | growth inhibition (at 3.7 µM) | growth inhibition (at 11.0 µM) | growth inhibition (at 33.0 µM) | growth inhibition (at 100.0 µM)
COc1oc(C(=O)NC2CCCCC2)c(-c2ccc(Cl)cc2)c1S(=O)(=O)c1ccccc1 | -6% | -1% | 46% | 85% (active) | 80% (active)
C=C(C(=C)n1nnc(C(=O)OC)c1C(=O)OC)n1nnc(C(=O)OC)c1C(=O)OC | 0% | 0% | 1% | 0% | -1%
Cc1cc(C(C)(C)C)c(OCCCN2CCOCC2)c(C(C)(C)C)c1 | -1% | -7% | -19% | -9% | 98% (active)
Cc1c(C(C)C)cc(OCCO)cc1C(C)C | -4% | -7% | -5% | -8% | 65%
c1ccc(Cc2cc(-c3ccccc3)n[nH]2)cc1 | -5% | -4% | -1% | 19% | 61%
O=[N+]([O-])c1cccc2nc3ccccc3c(NCCC[N+]3([O-])CCCCC3)c12 | 93% (active) | 95% (active) | 96% (active) | 96% (active) | 96% (active)
COc1ccc2c(c1)n([O-])c1ccccc1[n+]2=O | 39% | 75% (active) | 93% (active) | 97% (active) | 96% (active)
CCc1c[n+]([O-])c(C)cc1[N+](=O)[O-] | 56% | 86% (active) | 92% (active) | 95% (active) | 95% (active)
